# In the supplement of paper PMC9254222:
# Whole data set: some 1,100 compounds, median “Renilla luciferase signal (cell health) relative to plate median” near 0.97, cut for the highest 2% near 1.6. The sample holds the highest values, similar compounds and a random draw of the others, so the mix is not that of the screen.
# System: HEK293T (UBE3A T485A transfected, BAR Wnt reporter)
# Experiment: Renilla luciferase signal (cell health) relative to plate median (fold (linear ratio)); higher = higher Renilla signal
# Details: 24 h
# Method in brief: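 HEK293T cells carrying a transfected BAR firefly luciferase Wnt reporter, TK-Renilla and an expression plasmid were exposed to chemicals at 0.01–100 uM for 24 h, with dosing four hours after transfection. Readout used Dual-Glo luciferase. The firefly/Renilla ratio defined Wnt activity and raw Renilla defined cell health, each median-centred per plate. Figures are means of four biological replicates.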
SMILES,Renilla luciferase signal (concentration: 0.1 uM),Renilla luciferase signal (concentration: 1 uM),Renilla luciferase signal (concentration: 10 uM),Renilla luciferase signal (concentration: 100 uM),Renilla luciferase signal (concentration: 0.01 uM)
C=CCOC(Cn1ccnc1)c1ccc(Cl)cc1Cl (stereo not drawn) [Imazalil],0.885,0.939,0.777,0.0667,0.797
O=C(CCCCCCCCc1cccnc1)N1CCC(C=C(c2ccccc2)c2ccccc2)CC1,0.898,0.875,0.939,0.0905,
Cc1c(C)c2c(c(C)c1O)CCC(C)(COc1ccc(CC3SC(=O)NC3=O)cc1)O2 (stereo not drawn) [Troglitazone],0.923,0.982,0.892,0.0852,
COc1cc(S(=O)(=O)[O-])c(C)cc1/N=N/c1c(O)ccc2cc(S(=O)(=O)[O-])ccc12.[Na+].[Na+],0.934,0.936,0.887,0.502,
CCOCCOCCO [2-(2-Ethoxyethoxy)ethanol],0.939,1.02,0.906,1.17,
[Cl-].[Li+],1.03,0.97,0.953,1.14,0.945
CCOc1cccc(-n2cc(C(=O)N3CCN(c4cc(C(=O)[O-])c5ccccc5c4)CC3)nc2-c2ccc(C)cc2)c1.[Na+],0.869,0.966,0.903,0.0785,
CC(C)(C)c1cc(O)ccc1O [tert-Butylhydroquinone],0.651,0.859,0.989,0.227,
O=C(O)CC(O)C(=O)O (stereo not drawn) [Malic acid],1.33,1.26,1.32,1.29,
"CC1(C)C(=O)N(Cl)C(=O)N1Cl [1,3-Dichloro-5,5-dimethylhydantoin]",0.99,1.06,1.04,0.988,
C=CCCCCCCCCCCCC [1-Tetradecene],1.14,1.17,0.992,1.23,
"CC(C)c1cccc(C(C)C)c1 [1,3-Diisopropylbenzene]",1.12,1.28,1.17,1.7,
Cn1c(=O)c2[nH]cnc2n(C)c1=O [Theophylline],0.944,0.973,0.911,1.09,
O=C1CCC(N2C(=O)c3ccccc3C2=O)C(=O)N1 (stereo not drawn) [Thalidomide],0.78,0.818,0.85,0.675,
N=C(N)c1ccc(OCCCCCOc2ccc(C(=N)N)cc2)cc1.O=S(=O)(O)CCO.O=S(=O)(O)CCO [Pentamidine isethionate],1.02,2.37,0.453,0.0508,
Cc1cc(SC2=C(O)C[C@@](CCc3ccc(N)cc3)(C(C)C)OC2=O)c(C(C)(C)C)cc1CO,0.926,1.01,0.952,0.324,
Cc1nc(-c2ccccn2)ncc1C(=O)Nn1cc(C)c2cc(F)ccc21,0.941,0.877,1.05,1.02,
OC[C@H]1O[C@@H]2O[C@H]3[C@H](O)[C@@H](O)[C@@H](O[C@H]4[C@H](O)[C@@H](O)[C@@H](O[C@H]5[C@H](O)[C@@H](O)[C@@H](O[C@H]6[C@H](O)[C@@H](O)[C@@H](O[C@H]7[C@H](O)[C@@H](O)[C@@H](O[C@H]1[C@H](O)[C@H]2O)O[C@@H]7CO)O[C@@H]6CO)O[C@@H]5CO)O[C@@H]4CO)O[C@@H]3CO [alpha-Cyclodextrin],1.12,1.05,1.05,1.77,
[Cl-].[K+],0.999,1.06,1.02,1.88,1.13
NCc1cccc(C2CCN(C(=O)c3ccc(C#Cc4ccccc4F)o3)CC2)c1,1.16,0.989,1.04,1.31,

SMILES,Renilla luciferase signal (concentration: 0.1 uM),Renilla luciferase signal (concentration: 1 uM),Renilla luciferase signal (concentration: 10 uM),Renilla luciferase signal (concentration: 100 uM),Renilla luciferase signal (concentration: 0.01 uM)
Cc1nc(C)nc(N2C[C@@H](C)N(c3ccnc([C@@H](C)O)n3)[C@@H](C)C2)n1,0.951,1.05,1.15,1.28,
O=C(O)c1ccc([N+](=O)[O-])cc1 [4-Nitrobenzoic acid],1.01,0.971,1.08,1.33,
CCCCCCCCCCCCCCC [Pentadecane],0.808,0.899,0.973,1.16,
NC(CCCP(=O)(O)O)C(=O)O (racemic),0.901,1.22,1.06,2.45,0.767
CC(=O)S[C@H](C(=O)N[C@H]1Cc2ccccc2[C@H]2CCC[C@@H](C(=O)O)N2C1=O)C(C)C [Ilepatril],0.879,0.836,0.857,1.53,
CCSC(=O)N(CC(C)C)CC(C)C [Butylate],1.15,1.07,1.09,1.59,1.09
O=[N+]([O-])c1ccc(O)cc1 [4-Nitrophenol],0.863,0.956,0.876,0.736,
Cc1ccc(S(=O)(=O)NC(=O)NN2CCCCCC2)cc1 [Tolazamide],0.729,0.841,0.872,1.19,
CN(C)C(=O)C1(N2CCCCC2)CCN(CC[C@@]2(c3ccc(Cl)c(Cl)c3)CN(C(=O)c3ccccc3)CCO2)CC1,0.903,0.888,0.664,0.0169,
COc1ccc2c(c1)c(CC(=O)O)c(C)n2C(=O)c1ccc(Cl)cc1 [Indomethacin],1.09,1.15,1.17,0.248,
CCCCCCCCCCCCCCCCOS(=O)(=O)[O-].[Na+] [Sodium hexyldecyl sulfate],1.11,1.05,1.11,0.434,
CCCCCCCCCC(=O)O [Decanoic acid],0.743,0.768,0.634,0.979,
CCOCCOCCOCCO [2-[2-(2-Ethoxyethoxy)ethoxy]ethanol],0.893,0.862,0.833,0.954,
Cn1cnc2c1c(=O)[nH]c(=O)n2C [Theobromine],0.97,0.856,1.15,1.22,
CC[C@H](C)C(=O)O[C@H]1C[C@H](O)C=C2C=C[C@H](C)[C@H](CC[C@@H](O)C[C@@H](O)CC(=O)[O-])[C@H]21.[Na+] [Pravastatin sodium],1.01,0.866,1.1,1.15,
Cc1c(C)c2c(c(C)c1O)CCC(C)(CCCC(C)CCCC(C)CCCC(C)C)O2 (stereo not drawn) [Vitamin E (alpha-tocopherol)],1.02,0.963,1.28,1.99,1.15
Cn1cnc([N+](=O)[O-])c1Sc1ncnc2nc[nH]c12 [Azathioprine],0.939,0.983,0.605,0.0481,
O=c1[nH]c2cc([N+](=O)[O-])c([N+](=O)[O-])cc2[nH]c1=O,1.01,1.02,1.09,1.96,1.11
CCOC(=O)c1ccc([C@H]2CC[C@H](NC[C@H](O)COc3ccc(O)c(NS(C)(=O)=O)c3)CC2)cc1.Cl,0.973,0.878,0.753,0.0262,
